These results are taken from PubChem BioAssay AID677 (Vanderbilt High Throughput Screening Facility, 2007).

Out of some 1,700 compounds screened, about 720 (42%) were called active.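 How the source made its calls: active means calcium response below the same-plate mean of wells given acetylcholine alone at its 80%-effect dose, minus 3 SD; inactive means the rest.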 The set was probably picked from earlier hits. These entries were drawn from the full list.

Chain of Muscarinic acetylcholine receptor M1 (Rattus norvegicus) (P08482 whole entry, looked up): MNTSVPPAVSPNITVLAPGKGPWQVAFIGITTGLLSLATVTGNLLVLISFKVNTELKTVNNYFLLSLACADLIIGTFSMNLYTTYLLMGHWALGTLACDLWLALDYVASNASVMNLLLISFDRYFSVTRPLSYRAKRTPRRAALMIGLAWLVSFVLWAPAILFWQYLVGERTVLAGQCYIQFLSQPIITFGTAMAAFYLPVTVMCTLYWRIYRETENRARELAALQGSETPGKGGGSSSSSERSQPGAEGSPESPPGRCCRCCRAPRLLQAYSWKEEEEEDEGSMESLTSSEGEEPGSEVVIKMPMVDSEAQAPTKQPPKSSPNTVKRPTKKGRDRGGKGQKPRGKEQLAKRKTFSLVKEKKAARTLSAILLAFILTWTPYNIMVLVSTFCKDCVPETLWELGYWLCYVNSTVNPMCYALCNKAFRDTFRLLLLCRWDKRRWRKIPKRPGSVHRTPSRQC

The assay concerns the target Muscarinic acetylcholine receptor M1 (Rattus norvegicus) (UniProt P08482). Nature of the assay: rat M1 muscarinic receptor antagonists, confirmation, CHO cells, Fluo-4 calcium, duplicate (AID 677).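 Further: raw fluorescence intensity difference in arbitrary instrument units and not normalized.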 The settings on record: ACh EC80 antagonism, at 10 µM, stronger effect = lower value.
In the case of `Cc1nc2c(-c3ccc(F)cc3)c(C)nn2c(C)c1CCC(=O)N1CCN(c2ccccn2)CC1`, the calcium response (max-min fluorescence) was 512 (active).
Then `Cc1c(C)c2cc3c4c(oc3c(C)c2oc1=O)CCCC4`, with 548 (inactive); and `O=C(NCCCN1CCCCCC1)C1CC(=O)N(C2CCCC2)C1` (stereo not given), with 430 (active); and `CCn1c(=N)n(CC(=O)c2cccc(OC)c2)c2ccccc21`, with 447 (active).
Then `Cc1cccc(N2CCN(Cc3c(C)n(C)n(-c4ccccc4)c3=O)CC2)c1C`, with 413 (active); and `Cc1ccsc1-c1nc(CSCC(=O)NCCN2CCCC2)c(C)o1`, with 379 (active).
Turning to `O=C(CCN1C(=O)COc2ccccc21)NCCCN1CCN(c2ccc(F)cc2)CC1`, the calcium response (max-min fluorescence) was 484 (inactive).
For `CN1CCN(c2ccc(NC(=O)COc3ccc(Cl)cc3Cl)cc2)CC1` the value was 339 (active); for `CCOC(=O)c1c(NC(=O)CSc2nnc(CN3CCOCC3)n2C)sc2c1CCCC2`, 535 (inactive).
For `O=C(Cc1cccs1)N1CCCC(c2nc(-c3ccc(S(=O)(=O)N4CCCC4)cc3)no2)C1` (stereo not given) the value was 457 (active); for `CN1CCN(CC(=O)Nc2sc3c(c2C#N)CCC(C(C)(C)C)C3)CC1` (stereo not given), 551 (inactive).
In the case of `CCOC(=O)Nc1ccc2c(c1)N(C(=O)CN1CCN3CCCC3C1)c1ccccc1CC2` (stereo not given), the calcium response (max-min fluorescence) is 476 (active).
Consider `O=C(c1ccco1)N1CCN=C1SCc1cccc(Cl)c1`, for which the calcium response (max-min fluorescence) is 602 (inactive).
For `COc1cccc2sc(Nc3nc(C)c(C(C)=O)s3)nc12` the value was 507 (inactive).
In the case of `COc1ccc(CCn2c(=N)c(C(=O)NCc3ccco3)cc3c(=O)n4cccc(C)c4nc32)cc1`, the calcium response (max-min fluorescence) was 489 (inactive).
For `CCCCN(C)C(=O)c1ccc2c(c1)N(CC)C(=O)c1ccccc1S2(=O)=O` the value was 320 (active); for `C=CCSc1nc2ccccc2[nH]1`, 649 (inactive).
For `CCn1c(=O)cc(OCC(=O)NCCCN2CCN(c3cccc(Cl)c3)CC2)c2ccccc21`, the calcium response (max-min fluorescence) is 499 (active).
Then `C=CCn1c(=S)[nH]c2nc3c(cc2c1=O)COC(C)(C)C3`, with 521 (inactive); and `CCN1CCN(c2c(Cl)cccc2NC(=O)c2ccc(Br)o2)CC1`, with 179 (active).
Then `O=S(=O)(CCc1nc2ccccc2o1)c1ccc(Cl)cc1`, with 608 (inactive); and `Cc1ccccc1C(OCC(O)CN1CCCCC1CCO)c1ccccc1` (stereo not given), with 337 (active); and `O=C(C(NS(=O)(=O)c1cccc2nsnc12)c1ccccc1)N1CCN(c2ccccn2)CC1` (stereo not given), with 430 (active).
Consider `COc1ccc(-c2noc(CN(C)S(=O)(=O)c3ccc(C)cc3)n2)cc1`, for which the calcium response (max-min fluorescence) was 520 (inactive).
Regarding `COCCn1c(SCC(=O)Nc2cc(Cl)ccc2OC)nc2c(c1=O)SC(C)C2` (stereo not given), the calcium response (max-min fluorescence) is 596 (inactive).
For `Cc1ccc(-c2noc(CCC(=O)Nc3ccccc3N3CCN(C)CC3)n2)cc1` the value was 535 (active); for `CCN(CCCCOC(=O)c1ccc(OC)c(OC)c1)C(C)Cc1ccc(OC)cc1` (stereo not given), 18.8 (active).
As for `CC(C)(C)n1nnnc1C(c1cccs1)N(Cc1cccnc1)CC1CCCO1` (stereo not given), the calcium response (max-min fluorescence) was 380 (active).
For `COc1cc(Cl)c(C)cc1NC(=O)CSc1nnc(-c2ccco2)n1CC(C)C`, the calcium response (max-min fluorescence) was 533 (inactive).
For `COC(=O)c1ccc(C2C3=C(Nc4nnnn42)c2ccccc2OC3)cc1` (stereo not given) the value was 596 (inactive); for `CCC(C(=O)OCCN(CC)CC)c1ccccc1` (stereo not given), 24 (active); for `CCOC(=O)C1=C(CC)Nc2ccccc2N=C1NC(=O)c1cccc(S(=O)(=O)N2CCCC2)c1`, 466 (active).
For `COc1ccccc1OCCOc1ccc(/C=N/n2cnnc2)cc1` the value was 587 (inactive); for `CCC(=O)c1ccc(OCC(O)CN2CCN(c3cccc(C(F)(F)F)c3)CC2)cc1` (stereo not given), 531 (inactive); for `CN(C)CCOC(=O)C(c1ccccc1)C1(O)CCCC1` (stereo not given), 17.7 (active).
Take `CN(C)[C@@H]1C(=O)C(C(N)=O)=C(O)[C@@]2(O)C(=O)C3=C(O)c4c(O)ccc(Cl)c4[C@@H](O)[C@H]3C[C@@H]12`: the calcium response (max-min fluorescence) is 610 (inactive).
For `O=S(=O)(c1ccc(OCC(O)CN2CCN(c3ccccc3Cl)CC2)cc1)N1CCOCC1` (stereo not given) the value was 515 (active).
Then `Cc1ccc(-c2csc3nnc(SCC(=O)NCc4ccco4)n23)cc1`, with 620 (inactive); and `CCOC(=O)N1CCN(CC(=O)Nc2cc(C)nn2-c2nc3ccccc3s2)CC1`, with 645 (inactive); and `CCCCN(CCCC)C(=O)CCS(=O)(=O)c1ccc2c(c1)n(C)c(=O)c(=O)n2C`, with 581 (inactive).
As to `O=C(c1ccc(-n2cnnn2)cc1)N1CCN(C(c2ccccc2)c2ccccc2)CC1`, the calcium response (max-min fluorescence) is 100 (active).
Then `CCC1(C)Cc2c(sc3nc4n(c(=O)c23)CCCS4)CO1` (stereo not given), with 471 (inactive); and `CCCCOc1ccc(C(C)(O)CCN2CCOCC2)cc1` (stereo not given), with 448 (active); and `O=C(NC1=NCCS1)c1ccc(Cl)s1`, with 680 (inactive).
In the case of `COC(CCN(C)C)(c1ccccc1)c1ccccc1`, the calcium response (max-min fluorescence) was 226 (active).
For `Cc1nc2ccccc2c2oc(C(=O)NCCCN3CCC(C)CC3)cc12` the value was 498 (active); for `CCC(C)(NC(=O)c1ccccn1)C(=O)NC1CCCCC1` (stereo not given), 623 (inactive).
With `CCOC(=O)C1CCN(Cc2coc3ccc(Cl)cc3c2=O)CC1`, the calcium response (max-min fluorescence) was 351 (active).
For `COc1ccc(S(=O)(=O)Nc2ccc3c(c2)OCO3)cc1Cl` the value was 516 (inactive); for `Cc1cc(C)n(-c2nc(SCC(=O)N3CCCC3)c3c4c(sc3n2)CCCC4)n1`, 466 (inactive).
For `CC1=Nn2c(nnc2-c2ccccc2)SC1`, the calcium response (max-min fluorescence) is 675 (inactive).
With `CCCCCOC(=O)NCCOC(=O)Nc1ccc(C(=O)OCC)cc1`, the calcium response (max-min fluorescence) is 655 (inactive).
With `CC12CN(Cc3ccccc3)CC(C)(CN(Cc3ccccc3)C1)C2=NO`, the calcium response (max-min fluorescence) was 113 (active).
For `COC(=O)c1ccc(NC(=O)CN(c2ccc(C)cc2)S(=O)(=O)c2c(C)n[nH]c2C)cc1` the value was 538 (inactive).
On to `COc1ccc(-c2nnn(Cc3nc(N)nc(N4CCCCC4)n3)n2)cc1`, for which the calcium response (max-min fluorescence) is 539 (inactive).
In the case of `CSc1nnc2c(n1)OC(c1ccsc1)N(C(C)=O)c1ccccc1-2` (stereo not given), the calcium response (max-min fluorescence) is 250 (active).
Then `COCCN(C(=O)CCC(=O)Nc1ccccn1)C(C(=O)NCCC(C)C)c1ccc(OC)cc1` (stereo not given), with 575 (inactive).
With `CCN1C(=O)/C(=C2\SC(N3CCCCC3)=NC2=O)c2ccccc21`, the calcium response (max-min fluorescence) is 460 (inactive).
On to `CCOC(=O)N1CCN(S(=O)(=O)c2cc(Br)cc3c2N(C(=O)C2CC2)CC3)CC1`, for which the calcium response (max-min fluorescence) is 646 (inactive).
For `CC1(C)Cc2c(sc3nc4n(c(=N)c23)CCCCC4)CO1` the value was 398 (inactive); for `O=C1NC(Nc2nc3ccccc3s2)(C(F)(F)F)C(=O)N1C1CCCCC1` (stereo not given), 339 (active); for `O=C(c1ccc(S(=O)(=O)N2CCOCC2)cc1)N1CCN(c2ccccc2)CC1`, 556 (inactive).
For `O=C(NCC(F)(F)F)Nc1nnc(C(F)(F)F)s1` the value was 552 (inactive).
Then `O=C(C(c1ccccc1)c1ccccc1)N1CCN(CC(O)COc2ccccc2)CC1` (stereo not given), with 490 (active).
For `CCOC(=O)c1[nH]c2ccc(OC)cc2c1NC(=O)CCN1CCN(Cc2ccccc2)CC1`, the calcium response (max-min fluorescence) was 218 (active).
For `COc1cc(OC)c(C(=O)NC2CC(C)(C)NC(C)(C)C2)cc1OC` the value was 510 (inactive); for `CC1CCCC(C)N1CCCNC(=O)c1cc2c(=O)n(C)c3ccccc3c2n1C` (stereo not given), 487 (inactive); for `CCOC(=O)N1CCN(C(=O)C2CCN(c3ncnc4c3sc3cccc(F)c34)CC2)CC1`, 468 (active).
For `CCC/C(O)=C1\C(=O)CC(C)(C)CC1=Nc1ccccc1OC` the value was 647 (inactive); for `Cn1c(CCN2CCCCCC2)nc2cc(NC(=O)Nc3ccccc3)ccc21`, 252 (active); for `CC1(C)CN=C(N2CCN(c3ncnc4sc5c(c34)CCCC5)CC2)S1`, 344 (active).
Consider `C=C(C)Cn1c(N2CCCC2)nc2c1c(=O)[nH]c(=O)n2C`, for which the calcium response (max-min fluorescence) is 505 (inactive).
As to `CCOC(=O)N1CCN(C(=O)C2CCCN(c3ncnc4c3sc3cccc(F)c34)C2)CC1` (stereo not given), the calcium response (max-min fluorescence) is 126 (active).
Take `CCOc1ccccc1C(=O)NCCCn1ccnc1`: the calcium response (max-min fluorescence) is 665 (inactive).
As for `N#CC(C(=O)c1ccc(S(=O)(=O)N2CCCCCC2)cc1)c1nc2ccccc2[nH]1` (stereo not given), the calcium response (max-min fluorescence) was 689 (inactive).
Regarding `O=C(CCCN1C(=O)CSc2ncccc21)N1CCN(c2cccc(C(F)(F)F)c2)CC1`, the calcium response (max-min fluorescence) was 462 (active).
Then `COc1cccc(OCCOc2cccc(/C=N/n3cnnc3)c2)c1`, with 588 (inactive); and `CCOC(=O)c1c(-c2ccc(C)cc2C)csc1NC(=O)CSc1nnnn1C`, with 519 (inactive); and `c1ccc(-c2cc(-c3nnc4sc(-c5ccccn5)nn34)[nH]n2)cc1`, with 437 (active).
In the case of `O=C(Nc1ccncc1)c1c(F)cccc1F`, the calcium response (max-min fluorescence) was 653 (inactive).
